Laboratory results: the supplement of paper PMC6522484
± gives the standard deviation of the averaged measurements.

Tests used:
DLD1 [1] = test: cell viability (CellTiter-Glo) relative to plate median (fraction of plate median); higher = more viable cells; conditions: 5 µM; treatment time 24 h; reporter: 7TFP
Summary of the method: (§1)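 Colorectal cancer cell lines stably transduced with lentiviral TCF/Wnt firefly luciferase reporters (7TFP or TCF4/Wnt) were seeded in 384-well plates. 24 h later they received library compounds at a final 5 µM for 24 h. Parallel plates were read for firefly luciferase or CellTiterGlo luminescence on a Tecan F500 reader. Each well's signal was normalised to the plate median (webcellHTS2, additive, no log transformation), and the mean of two independent replicates is reported.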

HCT116 = test: as above; conditions: 5 µM; treatment time 24 h; reporter: TCF4/Wnt
Summary of the method: as §1

SW480 [2] = test: as above; conditions: 5 µM; treatment time 24 h; reporter: 7TFP
Summary of the method: as §1

DLD1 [3] = test: TCF/Wnt firefly luciferase reporter signal relative to plate median (fraction of plate median); higher = higher Wnt reporter signal; conditions: 5 µM; treatment time 24 h; reporter: 7TFP
Summary of the method: as §1

SW480 [4] = test: as above; conditions: 5 µM; treatment time 24 h; reporter: 7TFP
Summary of the method: as §1

SMILES	cell viability (DLD1 [1])	cell viability (HCT116)	cell viability (SW480 [2])	TCF/Wnt firefly luciferase reporter signal (DLD1 [3])	TCF/Wnt firefly luciferase reporter signal (SW480 [4])
NCCCCNCCCN	0.936 ± 0.011	1.03	0.958 ± 0.05	1.12 ± 0.16	1.12 ± 0.13
COc1cc2occ(-c3ccccc3)c(=O)c2c(OC)c1C	0.982 ± 0.015	1 ± 0.025	0.958 ± 0.021	1.15 ± 0.16	1.12 ± 0.05
C=C1CC[C@@H]2[C@](C)(CO)[C@H](O)CC[C@@]2(C)[C@@H]1C/C=C1/C(=O)OC[C@H]1O	1.03 ± 0.021	0.963 ± 0.052	1.02 ± 0.014	1.06 ± 0.042	0.987 ± 0.033
C[C@H](CS)C(=O)N1CCC[C@H]1C(=O)O	1.04 ± 0.097	1.02 ± 0.1	1.09 ± 0.014	1.04 ± 0.042	1.06 ± 0.021
COc1ccc(/C=C/C(=O)c2ccc(O)cc2O)cc1OC	0.955 ± 0.046	1.04 ± 0.035	1.08 ± 0.042	1.03	0.986 ± 0.062
CC(=O)N[C@@H](C=O)[C@@H](O)[C@H](O)[C@H](O)CO	1.04 ± 0.021	1.06 ± 0.014	0.945 ± 0.013	1.18 ± 0.035	1.2 ± 0.057
COc1ccc(-c2cc(=O)c3c(O)cc(OC)c(OC)c3o2)c(OC)c1	0.978 ± 0.088	0.988 ± 0.016	1.02 ± 0.064	0.9025 ± 0.005	0.896 ± 0.067
COc1cc(C(=O)NCCCCCC(=O)O)cc(OC)c1OC	0.981 ± 0.015	0.921 ± 0.044	1.01 ± 0.014	0.865 ± 0.023	0.902 ± 0.046
COc1c(N2CCNC(C)C2)c(F)cc2c(=O)c(C(=O)O)cn(C3CC3)c12 (stereo not given)	0.925 ± 0.18	0.911 ± 0.082	0.966 ± 0.048	0.933 ± 0.081	0.906 ± 0.041
CC(C)[C@H]1CC[C@H](C(=O)N[C@H](Cc2ccccc2)C(=O)O)CC1	0.905 ± 0.0028	0.972 ± 0.0014	0.973 ± 0.067	1.03 ± 0.014	0.983 ± 0.014
O=C(c1ccc(OCCN2CCCCC2)cc1)c1c(-c2ccc(O)cc2)sc2cc(O)ccc12	0.933	1.01 ± 0.1	0.938 ± 0.066	0.879 ± 0.0042	0.926 ± 0.078
CCCCC1C(=O)N(c2ccccc2)N(c2ccccc2)C1=O	1.02 ± 0.063	0.987 ± 0.12	1.035 ± 0.0071	1.14 ± 0.085	1.01 ± 0.024
O=C1c2c(O)cccc2Cc2cccc(O)c21	0.945 ± 0.025	1.02 ± 0.074	1.08 ± 0.05	0.988 ± 0.031	0.933 ± 0.017
COc1cc([C@@H]2c3cc4c(cc3[C@@H](O[C@@H]3O[C@@H]5CO[C@@H](c6cccs6)O[C@H]5[C@H](O)[C@H]3O)[C@H]3COC(=O)[C@H]23)OCO4)cc(OC)c1O	0.946 ± 0.047	0.747 ± 0.0014	0.952 ± 0.14	0.738 ± 0.032	0.868
COc1ccc(-c2c(O)c3c(OC)c4c(cc3oc2=O)OC(C)(C)C=C4)cc1	1.01	0.968 ± 0.088	0.9495 ± 0.0092	1.07 ± 0.014	1.07 ± 0.035
O=CNc1ccccc1C(=O)O [N-Formylanthranilic acid]	0.936 ± 0.018	1.02 ± 0.021	0.92 ± 0.088	0.954 ± 0.12	0.689 ± 0.13
CC[C@@]1(O)C(=O)OCc2c1cc1n(c2=O)Cc2cc3cc(O)ccc3nc2-1	1.05 ± 0.071	0.724 ± 0.093	0.999 ± 0.14	0.871 ± 0.1	0.805 ± 0.041

SMILES	cell viability (DLD1 [1])	cell viability (HCT116)	cell viability (SW480 [2])	TCF/Wnt firefly luciferase reporter signal (DLD1 [3])	TCF/Wnt firefly luciferase reporter signal (SW480 [4])
NCCCCN	0.96 ± 0.047	0.983 ± 0.02	0.97 ± 0.057	1.18 ± 0.15	1.1 ± 0.05
CCC(=O)O[C@]1(C(=O)CCl)[C@@H](C)C[C@H]2[C@@H]3CCC4=CC(=O)C=C[C@]4(C)[C@@]3(F)[C@@H](O)C[C@@]21C	1.03 ± 0.035	0.9775 ± 0.0078	1.01 ± 0.035	0.896 ± 0.27	0.893 ± 0.027
CC(=O)C[C@@H]1C[C@H](O)c2c(O)cccc2C1=O [Bhimanone]	1.06 ± 0.035	1.03 ± 0.035	1.05 ± 0.14	1.11 ± 0.035	1.12 ± 0.057
CCOC(=O)[C@H](CCc1ccccc1)N[C@@H](C)C(=O)N1Cc2ccccc2C[C@H]1C(=O)O	0.99 ± 0.057	0.895 ± 0.071	0.952 ± 0.066	0.958 ± 0.0085	0.876 ± 0.0057
CCC[C@H](N[C@@H](C)C(=O)N1[C@H](C(=O)O)C[C@@H]2CCCC[C@@H]21)C(=O)OCC	1.03 ± 0.05	1.08 ± 0.035	0.961 ± 0.037	0.982 ± 0.025	1.08 ± 0.078
Cc1c(NC(=O)c2cccnc2)c(=O)n(-c2ccccc2)n1C	1.01	1.1 ± 0.042	0.981 ± 0.015	1.06 ± 0.17	1 ± 0.037
COC(=O)[C@H](Cc1ccccc1)NC(=O)[C@@H](N)CC(=O)O	0.952 ± 0.082	1.08 ± 0.11	1.06 ± 0.014	1.045 ± 0.0071	0.985 ± 0.14
COc1c(-c2coc3cc4c(cc3c2=O)CC(O)C(C)(C)O4)ccc2c1C=CC(C)(C)O2 (stereo not given)	0.973 ± 0.081	0.973 ± 0.12	1.02 ± 0.079	0.869 ± 0.0014	0.946 ± 0.077
CCCCC(=O)O[C@H]1CC[C@H]2[C@@H]3CCc4cc(O)ccc4[C@H]3CC[C@]12C	1.07 ± 0.042	1.01 ± 0.052	1 ± 0.036	0.956 ± 0.25	1.04 ± 0.11
C=C1[C@H]2CC[C@@]3(C)[C@H](c4ccoc4)OC(=O)C[C@]13O[C@H]1C[C@H](O)C(C)(C)[C@H](CC(=O)OC)[C@]12C [3-DEOXY-3beta-HYDROXYANGOLENSIC ACID METHYL ESTER]	1.01 ± 0.061	0.958 ± 0.1	1.05 ± 0.11	1.06 ± 0.05	0.952 ± 0.035
Cc1ncc(CO)c(CO)c1O	1.02 ± 0.033	1.09 ± 0.17	1.02 ± 0.014	0.951 ± 0.11	0.9705 ± 0.0092
CCCOc1ccc(C(=O)OCCN(CC)CC)cc1N	0.9545 ± 0.0064	0.994 ± 0.051	0.95 ± 0.038	0.97 ± 0.057	1.095 ± 0.0071
CC(COc1ccccc1)N(CCCl)Cc1ccccc1 (stereo not given)	1 ± 0.057	1.05 ± 0.028	0.978 ± 0.025	1.05 ± 0.21	1.03 ± 0.014
CCCCCC(C)N (stereo not given)	1.02 ± 0.066	1.09 ± 0.021	0.954 ± 0.0099	1.14 ± 0.078	1.08 ± 0.057
CCn1cc(C(=O)O)c(=O)c2ccc(C)nc21	0.975 ± 0.16	0.9905 ± 0.0078	0.975 ± 0.016	1.07 ± 0.12	1.02 ± 0.028
CO[C@H]1[C@H](O)[C@@H](O)[C@H](O)[C@H](O)[C@H]1O	0.981 ± 0.018	0.953 ± 0.026	1.03 ± 0.014	1.11 ± 0.13	1.1 ± 0.092
O=C(O)C1(C(=O)O)CCC1.[NH2-].[NH2-].[Pt+2]	1.02 ± 0.059	1.08 ± 0.15	0.97 ± 0.028	1.15 ± 0.099	1 ± 0.039
